# From PubChem BioAssay
# This is a sample that favours compounds with a hit; in the whole collection about 1.8% have one here.
# CendR NRP1 mod = modulators of CendR peptide binding to human neuropilin-1; actives 0.85% (n = 360,000); FAM-RPARPAR peptide binding to NRP-1, fluorescence polarization; O14786; inhibition, % at 25 µM;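 active means inhibition or corrected inhibition above about 18%, plus a signal ratio from 0.5 to 1.5, limit read from the data, passing the limit was not always enough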
# ABCB6 inh 2 = blocks the human ABCB6 transporter. K562-ABCB6 porphyrin accumulation, flow cytometry, 1 h; hits give low values. fluorescence ratio to DMSO, % at 10 µM. actives 0.19% (n = 360,000). AID 602162;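 active means fluorescence ratio to DMSO below 75%, the collection mean minus 3 SD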;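 further: signal is porphyrin accumulated inside mitochondria; lower ratio means ABCB6 inhibition with less porphyrin fluorescence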
# Target sequence (Q9NP58 whole entry, looked up): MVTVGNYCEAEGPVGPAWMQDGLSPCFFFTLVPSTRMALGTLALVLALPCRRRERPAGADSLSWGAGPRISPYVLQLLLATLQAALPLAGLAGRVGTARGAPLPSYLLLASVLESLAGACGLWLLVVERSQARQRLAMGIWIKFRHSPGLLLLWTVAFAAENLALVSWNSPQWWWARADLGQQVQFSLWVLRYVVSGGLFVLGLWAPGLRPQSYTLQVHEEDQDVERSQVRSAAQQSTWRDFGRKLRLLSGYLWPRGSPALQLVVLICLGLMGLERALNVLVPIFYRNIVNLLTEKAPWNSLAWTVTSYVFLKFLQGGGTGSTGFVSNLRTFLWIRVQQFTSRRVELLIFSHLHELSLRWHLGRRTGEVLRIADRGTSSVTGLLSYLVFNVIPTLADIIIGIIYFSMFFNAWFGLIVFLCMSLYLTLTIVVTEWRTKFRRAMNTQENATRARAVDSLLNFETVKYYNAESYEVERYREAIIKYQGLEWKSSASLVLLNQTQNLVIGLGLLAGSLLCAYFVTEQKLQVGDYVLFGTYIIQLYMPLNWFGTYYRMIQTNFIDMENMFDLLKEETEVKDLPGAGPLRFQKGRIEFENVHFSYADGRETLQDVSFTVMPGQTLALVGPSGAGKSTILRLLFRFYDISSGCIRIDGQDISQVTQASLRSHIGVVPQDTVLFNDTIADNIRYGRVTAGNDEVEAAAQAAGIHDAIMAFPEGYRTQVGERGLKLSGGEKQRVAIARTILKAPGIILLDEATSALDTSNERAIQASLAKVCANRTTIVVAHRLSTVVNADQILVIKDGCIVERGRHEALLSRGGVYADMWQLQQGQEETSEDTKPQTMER
# GSIS activator = primary screen for activators of insulin secretion dependent on glucose, INS-1E cells, GLuc reporter luminescence; INS-1E GLuc reporter insulin secretion, 2-3 h; activation, % at 16.6 µM; actives 0.61% (n = 370,000);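 active means lowest replicate activation of at least 40%, so every replicate reaches that level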
# hiPSC survival = increases survival of single human iPS cells; hiPSC single-cell survival, ATPlite luminescence; 100% = ROCK inhibitor wells, 0% = DMSO; survival enhancement, % at 20 µM; actives 0.044% (n = 360,000); in the data active means survival enhancement above about 18%;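 further: cells exposed to compounds for 16 hours before the ATP read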
# ARNT-TACC3 inh = disrupts binding between human ARNT and TACC3 | inhibition, % at 9.99 µM | AlphaScreen His-ARNT PAS-B/GST-TACC3 binding, luminescence; TACC3 fragment carries E629A point mutation | actives 0.66% (n = 390,000) | Q9Y6A5;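 active means mean inhibition of replicates at least 50% and at least half of replicates each reaching 50%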
# A number is an active result; - = inactive; . = not tested or not shown; + = active, no number; ! = a repeat was not active.
SMILES,CendR NRP1 mod,ABCB6 inh 2,GSIS activator,hiPSC survival,ARNT-TACC3 inh
CC1CCC(C(C)C)C(OC(=O)C[n+]2cc(-c3ccc(Cl)cc3)n3c2CCCCC3)C1 (centres undefined),-,-,111,-,.
O=C(C[C@H]1C=C[C@@H](NC(=O)Nc2ccccc2)[C@@H](CO)O1)NCc1cccc(F)c1,.,.,-,.,.
COc1ccc2c3c(n(C)c2c1)[C@H](CO)N(CC1CCOCC1)CC31CN(C(C)=O)C1,.,.,-,.,.
Cc1cc(=O)oc2c3c(cc(OCC(=O)N4CCC[C@H]4C(=O)O)c12)OC(C)(C)CC3,-,-,-,-,32.4
CS(=O)(=O)N(CC(=O)Nc1ccc(Br)cc1F)C1CCCCC1,-,-,-,-,-
COC(=O)C1=C(C)N(Cc2cccc(C(F)(F)F)c2)C(=NCc2ccccc2C(F)(F)F)NC1c1cccc(F)c1 (centres undefined),.,.,166,.,.
NC(=O)c1oc2ccccc2c1NC(=O)c1nc2ccccc2s1,24,-,-,-,-
Cc1nnc(NC(=O)c2ccc3ccccc3c2)o1,-,-,.,-,52
CC(=O)N(C)C[C@@H]1Oc2c(cccc2N(C)C)C(=O)N(C)C[C@H]1C,.,.,-,.,.
CCOC(=O)C1(CCCc2ccccc2)CCN(C(=O)CN2CCOC2=O)CC1,-,-,-,-,-
Cc1cc(=O)n(-c2ccc(C(=O)O)cc2)[nH]1,-,-,-,-,50
CCOC(=O)N1CCN(C(=O)c2cc(COc3ccc(OC)cc3Cl)on2)CC1,25,-,-,-,-
COC(=O)Nc1ccc2c(c1)OCO2,-,-,-,-,-
CC(C)n1ncc2c(C(=O)Nc3ccc(S(N)(=O)=O)cc3)cc(C3CC3)nc21,45.6,-,-,-,-
Cc1ccc(NC(=S)N/C(=N/S(=O)(=O)c2ccccc2)c2ccccc2)cc1,22.3!,-,-,-,-
O=[N+]([O-])c1ccc(/C=N/N/C(=N/c2ccccn2)c2ccccn2)cc1,-,-,-,-,-
COc1ccccc1NC(=O)N[C@H]1CC[C@@H](CCn2cc(-c3ccccc3OC)nn2)O[C@@H]1CO,.,.,-,.,-
COc1ccccc1NC(=O)N1CCCCN2[C@H](CO)[C@@H](c3ccc(-c4ccccc4)cc3)[C@@H]2C1,.,.,.,.,-
COc1ccc(/C=N/NC(=O)c2nn(-c3ccc(Cl)cc3)c(=O)c3c(N)scc23)cc1,29.5,-,.,-,-
COc1cc2cc(OC(C)=O)c3cc4c(cc3c2c(OC)c1OC)OCO4,-,-,-,-,.
CCc1ccc(C(=O)COC(=O)C(Cc2ccccc2)NC(=O)C2CCC(C)CC2)cc1 (centres undefined),-,-,48,-,-
C[C@H]1CN([C@@H](C)CO)C(=O)c2cc(C#CC(C)(C)O)cnc2O[C@@H]1CN(C)C(=O)c1ccccc1F,.,.,-,.,-
CNC[C@H]1Oc2ccc(NC(=O)C3CCCCC3)cc2CC(=O)N([C@@H](C)CO)C[C@@H]1C,.,.,-,.,-
CC(C)C(=O)Nc1ccc(-c2nc3cccnc3o2)cc1,-,-,-,-,-
COc1ccc(CCNC(=O)Cc2ccc3c(c2)OCO3)cc1OC,-,-,102,-,-
SMILES,CendR NRP1 mod,ABCB6 inh 2,GSIS activator,hiPSC survival,ARNT-TACC3 inh
CN(C)CCn1c(=O)n(-c2cccc(Cl)c2)c(=O)c2c3c(sc21)CCCCC3,-,-,-,-,-
COc1ccc(OC)c(S(=O)(=O)N(C)CC(=O)Nc2ccc3c(c2)OCCO3)c1,-,-,.,-,-
Cn1cc(C(=O)c2ccc(Cl)cc2Cl)cc1C(=O)N/N=C(\N)COc1ccccc1,36,-,.,-,-
CCNC(=O)C1(C)CCCN1Cc1cccc(C(F)(F)F)c1 (centres undefined),-,-,44,-,.
Cc1ccc(NC(=O)C(C)Sc2nc3nc(C)cc(C)n3n2)cc1 (centres undefined),-,-,-,-,-
NC1=NC[C@H](CC2CCCCC2)N1CCc1cc(C(F)(F)F)cc(C(F)(F)F)c1,-,-,+,-,-
Nc1c(-c2ccccc2)nc2ncccn12,-,.,49,.,.
C[C@H]1CN([C@@H](C)CO)C(=O)c2cc(/C=C/c3ccccc3)cnc2O[C@H]1CN(C)C(=O)c1ccccc1,.,.,-,.,-
COc1cc2c(cc1OC)C(CSc1ccccc1C(=O)O)=NC(C)(C)C2,-,-,41,-,-
COc1ccc(S(=O)(=O)N(C)c2ccc(C(=O)N3CCOCC3)cc2)cc1OC,-,-,-,-,-
CCCNc1ncc2c(=O)[nH][nH]c(=O)c2n1,-,-,-,-,81
Cc1cc(CN(C)C(=O)CC2C(=O)NCCN2Cc2c(F)cccc2Cl)on1 (centres undefined),-,-,-,-,-
C[C@H](CO)N1C[C@H](C)[C@@H](CN(C)C(=O)Cc2ccncc2)Oc2cc(C#CC3CCCC3)ccc2S1(=O)=O,.,.,-,.,-
COc1ccc(S(=O)(=O)N2CC3(CN(C(=O)c4cccnc4)[C@@H](CO)c4c3c3ccc(OC)cc3n4C)C2)cc1,.,.,-,.,.
CCCC(=O)N1CC2(C1)CN(C(=O)C1CCOCC1)[C@H](CO)c1[nH]c3cc(OC)ccc3c12,.,.,-,.,.
CSc1cccc(CN2CCN(CCc3ccccc3)C(CCO)C2)c1 (centres undefined),-,-,-,-,-
COc1ccc(CCNC(=O)COC(=O)c2ccccc2NCCO)cc1OC,-,-,83,-,-
CCOC(=O)N1CCN(C(=O)COc2ccccc2OC)CC1,-,-,62.2,-,-
COCCCNC(=S)N(CCO)Cc1cc2cc3c(cc2[nH]c1=O)OCCO3,-,-,-,-,-
CCN(CC)S(=O)(=O)c1ccc(S(=O)(=O)N(Cc2ccccn2)Cc2ccco2)cc1,-,-,-,-,-
Cn1c(=O)c2c(nc3n2CCCN3CCc2ccccc2)n(C)c1=O,-,-,48,-,-
CC(=O)c1cccc(OCc2cc(C(=O)NC3CCN(Cc4ccccc4)CC3)no2)c1,28,-,-,-,-
O=C(C[C@H]1C=C[C@@H](NC(=O)c2ccccc2)[C@@H](CO)O1)NCc1ccc(Oc2ccccc2)cc1,.,.,-,.,.
CCCn1nc(C(=O)Nc2nc(-c3ccccn3)cs2)c2ccccc2c1=O,-,-,.,-,50
Cc1c(C(=O)Nc2ccc(S(=O)(=O)NCC3CCCO3)cc2)cccc1[N+](=O)[O-] (centres undefined),38,-,-,-,-
C=CCn1c(=NC(=O)c2cc(Cl)sc2Cl)sc2cc(S(N)(=O)=O)ccc21,-,-,44,-,-
O=C(C[n+]1cc(-c2ccccc2)n2c1CCCCC2)c1ccc(Cl)cc1,-,-,-,-,.
CCOC(=O)/C=C/c1ccc2c(c1)S(=O)(=O)N(c1cccc(OC)c1)[C@H]2CC(=O)OCC,28,-,-,-,-
COC(=O)c1c(NC(=O)CN2CCC3(O)CCCCC3C2c2cc(OC)ccc2OC)sc(C)c1C (centres undefined),27,-,-,-,-
